Measurements published in PubChem BioAssay AID1240 (Sanford-Burnham Center for Chemical Genomics, 2008).
Screen size: about 50,000 compounds; about 800 (1.6%) showed an effect of 50% or more. This excerpt belongs to a sample that is enriched for strong results.

target: Bcl-2-like protein 10 (Homo sapiens) (UniProt Q9HD36); experiment: Phenotype converters, Bcl-B/TR3 peptide binding displacement, primary biochemical FP (AID 1240); conditions: GST-Bcl-B / FITC-TR3 peptide fluorescence polarization; stronger effect = higher value; compound at 3.75 mg/L;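 note: 0% = Bcl-B with tracer peptide and DMSO and 100% = tracer peptide lacking Bcl-B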
Sequence (Q9HD36 whole entry, looked up): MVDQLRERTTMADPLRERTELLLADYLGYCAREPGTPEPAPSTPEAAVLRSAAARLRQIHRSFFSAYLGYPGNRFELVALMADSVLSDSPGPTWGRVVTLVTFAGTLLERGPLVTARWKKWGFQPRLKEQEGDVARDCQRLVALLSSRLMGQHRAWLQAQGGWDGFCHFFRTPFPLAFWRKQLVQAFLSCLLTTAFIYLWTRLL

SMILES | displacement
COc1cc(C(=S)N2CCOCC2)cc(OC)c1OC(=O)c1cccc([N+](=O)[O-])c1 | 70.4%
Cc1cc(C)cc(N2C(=O)NC(=O)/C(=C\c3ccc([N+](=O)[O-])o3)C2=O)c1 | -3.8%
COc1ccc(-c2nn(-c3ccccc3)cc2C=O)cc1[N+](=O)[O-] | -1.7%
CCOC(=O)C1=C(C)N=c2s/c(=C\c3ccccn3)c(=O)n2C1c1ccc(OC)c(OC)c1 (stereo not drawn) | 42.1%
Cc1cc(/C=C2\C(=O)NC(=S)N(c3ccc(Cl)cc3)C2=O)c(C)n1C | 29.5%
O/N=C/c1cn(-c2ccccc2)nc1-c1ccccc1 | 10%
Cc1oc2ccc(OCc3c(F)cccc3Cl)cc2c1C(=O)O | 11.7%
COc1ccc(C(=O)Nc2ccc(O)c(-c3nc4cc(Cl)ccc4o3)c2)cc1 | 40.1%
CCN(Cc1ccccc1)S(=O)(=O)c1ccc(NC(C)=O)cc1 | 19.2%
CCOC(=O)c1c(NC(C)=O)sc2cc(C(C)(C)C)ccc12 | -4.1%
O=C(c1sc2ccccc2c1Cl)N1CCN(Cc2ccc3c(c2)OCO3)CC1 | 0.4%
CCOC(=O)C1=C(O)/C(=C/c2ccc(F)cc2)SC1=Nc1ccc([N+](=O)[O-])cc1 | 59.1%
CCn1cc(/C=C2\C(=O)NC(=O)N(c3ccccc3)C2=O)c2ccccc21 | 25.2%
Cc1cc(C=C2C(=O)NC(=O)NC2=O)c(C)n1-c1ccc(Cl)cc1 | 106%
CCSC1C(C)=C(C)C(=O)N1C(C)(C)c1cc(Cl)cc(Cl)c1 (stereo not drawn) | 21.2%
N#C/C(=C/c1ccc(F)cc1)C(=O)Nc1cccc(Br)c1 | -19.5%
COc1cc(CN2CCN(Cc3ccccn3)CC2)cc(OC)c1OC | -5.1%
Cc1occc1C(=O)NC1CCCCCC1 | -13.4%
CCOc1ccccc1/C=C1/SC(NC(C)=O)=NC1=O | 12.9%
CCOC(=O)c1c(NC(=O)c2ccc(OC(C)C)c(OCC)c2)sc2ccccc12 | 80%
Cc1cccc(OCCn2cc(C=C3C(=O)NC(=S)NC3=O)c3ccccc32)c1 | 11.2%
CCOC(=O)N1CCN(C(=O)Nc2ccc3nc4c5ccccc5c5ccccc5c4nc3c2)CC1 | 22.4%
COc1cc(/C=C2/C(=N)N3N=C(C(C)C)SC3=NC2=O)cc(Cl)c1OCCOc1ccccc1 | -39%
COc1ccccc1/C=C1\SC(=S)N(CCC(=O)NNC(=O)c2ccccc2O)C1=O | 14.7%
COc1ccc(OC)c(NS(=O)(=O)c2cccc([N+](=O)[O-])c2)c1 | 2.1%

SMILES | displacement
O=C(/C=C/c1cccc([N+](=O)[O-])c1)Nc1ccc(-c2nc3ncccc3o2)cc1 | 45.3%
Cc1cc(OCC(=O)Nc2ccc(Nc3ccccc3)cc2)ccc1Br | 1.1%
O=C(C1=C(O)C(=O)N(c2nncs2)C1c1ccccc1F)c1cccs1 (stereo not drawn) | 129%
Cc1ccc(C(=O)O)cc1N1C(=O)c2ccccc2C1=O | 7%
CCOc1cc(OCC)cc(C(=O)Nc2ccc(-c3nc4ccc(C)cc4o3)cc2)c1 | -16.6%
Cc1ccc(Cl)cc1NC(=O)C(=O)NCc1ccco1 | -13.4%
Cc1cccc(N2C(=O)NC(=O)/C(=C/c3ccc(-c4ccc(C(=O)O)cc4)o3)C2=O)c1 | -58.8%
Cc1cccc(-n2c(C)cc(/C=C3/NC(=S)NC3=O)c2C)c1 | -38.6%
CCOC(=O)C1=CN(c2ccc(OCC)cc2)C=C(C(=O)OCC)C1c1ccccc1F | -12.6%
COc1ccc(-c2ccc(/C=C3/C(=O)NC(=O)N(c4ccc(C)cc4)C3=O)o2)c([N+](=O)[O-])c1 | 83.5%
CCOc1ccc(/C=c2\sc3nc4ccccc4n3c2=O)cc1Cl | 19.1%
O=C(NCc1ccccn1)C(=O)Nc1ccccc1F | -20.9%
CCOc1ccc(/C=C2\SC(=S)N(CCC(=O)N3CCN(C)CC3)C2=O)cc1 | 1.2%
C=C(C)COc1ccccc1/C=C1\N=C(c2cccs2)OC1=O | 0.7%
O=[N+]([O-])c1ccccc1N[C@H]1O[C@H](CO)[C@@H](O)[C@@H]1O | 6%
COc1ccc(N(CC(=O)Nc2ccccc2C)S(C)(=O)=O)cc1Cl | -10.4%
CCOC(=O)C1=C(C)N=c2s/c(=C\c3ccc(OC)cc3)c(=O)n2C1c1ccc(OC)cc1 (stereo not drawn) | -5.7%
COCCCNC(=O)C(=O)Nc1ccccc1F | -11.9%
O=C(Nc1cc(Cl)cc(Cl)c1)c1ccc(CN2CCc3ccccc3C2)cc1 | -3.7%
CC1=C(C(=O)OC2CCCCC2)C(c2ccc(N(C)C)cc2)NC(=O)N1 (stereo not drawn) | 99.1%
Cc1ccc(NC(=O)/C=C/c2ccccc2)cc1 | -3.5%
CN1C(=O)/C(=C\c2ccccc2OCCOc2ccc(Br)cc2)SC1=S | 2.3%
CCCNc1nc(OCC(F)(F)F)nc(OCC(F)(F)F)n1 | 12.4%
Cc1cc(OCC(=O)Nc2cccc(F)c2)cc(C)c1Cl | 4.1%
Cc1ccc(-c2ccccc2)n1-c1ccc(Cl)c(C(=O)O)c1 | -41.6%

SMILES | displacement
O=c1c(-c2cccs2)[n+]([O-])c2ccccc2n1O | 69.4%
COC(=O)C1=C(C)N(c2cc(C)cc(C)c2)/C(=C/c2ccco2)C1=O | 99.6%
O=c1[nH]c(=O)n(-c2ccc(Br)cc2)c(O)c1C=C1C=CC=N1 | 123%
CCOC(=O)C(C(=O)OCC)=C1Sc2ccccc2N1C | 13.4%
N#Cc1c(-c2cccc(Br)c2)c(C#N)c2nc3ccccc3n2c1N | 109%
CC1=C(C(=O)OC(C)C)C(c2ccc(Cl)c(Cl)c2)N2C(=O)CCSC2=N1 (stereo not drawn) | 15.3%
COc1ccc(NC(=O)CN(c2ccccc2Cl)S(C)(=O)=O)cc1OC | 3.6%
N#C/C(=C/c1ccccc1)C(=O)Nc1ccc(Cl)c(Cl)c1 | 1.5%
O=[N+]([O-])c1ccc(-c2noc(-c3ccccc3Br)n2)cc1 | 4.3%
CCOc1cccc(NC(=O)/C(C#N)=C/c2cn(CC(=O)Nc3ccccc3)c3ccccc23)c1 | 104%
Cc1nnc(C)n1/N=C/c1ccc(O)c(O)c1 | 15.9%
CC(=O)NC1=NC(=O)/C(=C/c2cc(Cl)ccc2OCc2c(F)cccc2Cl)S1 | 112%
Cc1cc(C=C2C(=O)NC(=O)NC2=O)c(C)n1-c1ccc(N2CCOCC2)cc1 | 126%
CCN1C(=O)c2cccc3c(S(=O)(=O)N(C)C)ccc1c23 | 6.6%
O=C(Nc1ccc(-c2nc3ccccc3[nH]2)cc1)c1cccs1 | -7.9%
Cn1c(/C=C/c2ccc([N+](=O)[O-])cc2)nc2ccccc2c1=O | 2.9%
O=C(c1ccccc1)N1CCN(C2CC(=O)N(CCc3ccccc3)C2=O)CC1 (stereo not drawn) | 3.9%
O=C(/C=C/c1ccccc1)C1=C(O)C(=O)N(c2ccccc2)C1c1ccccc1F (stereo not drawn) | 2%
COc1ccc(NC(=O)c2c(NC(=O)c3ccccc3)sc3c2CCCC3)cc1 | 5.7%
COc1cccc(-c2nnc(NC(=O)/C=C/c3ccccc3)s2)c1 | 51.4%
O=C(Nc1cccc(C(F)(F)F)c1)c1cccc(N2C(=O)c3ccccc3C2=O)c1 | -5.6%
O=C1/C(=C\c2ccc3c(c2)OCO3)SC(=S)N1C1CCS(=O)(=O)C1 (stereo not drawn) | 106%
O=C(/C=C/Nc1ccccn1)c1ccc(Br)cc1 | 3%
